Records with an inconclusive call do not appear. A call without a number means that no potency is given here. Unmarked numbers belong to inactive results. Active and inactive are the calls of the source. The call rests on the fitted dose curve; in most records, active means well fitted activation curve with a large enough effect in the repeat runs; inconclusive means weak or mixed curves; inactive means flat fitted curve, though single readings scatter.
Assay: Caspase-3/7 induction in HepG2 cells by small molecules, qHTS assay (AID 1346978); further: nearly all actives have a fitted effect of over 15% in size
Conditions: HepG2 caspase-3/7 activation, Caspase-Glo luminescence, 17 h; series mostly up to 92.4 µM
Method in brief: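 Wild-type HepG2 cells, 2,000/well, settled 5 hr at 37 C and 5% CO2, then compound-treated for 17 hr; caspase-3/7 activity read by luminescent Caspase-Glo 3/7 after 30 min at room temperature.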
With `CC/C=C(\C)C=O` the Potency was “inactive”. For `O=C(O)CN(CCCN(CC(=O)O)CC(=O)O)CC(=O)O`, the caspase activation was 0.754% [at 19 µM]. With `CSc1ccc(O)cc1C` the Potency was “inactive”. In the case of `O=C(NCc1ncc(C(F)(F)F)cc1Cl)c1c(Cl)cccc1Cl`, the Potency is reported as 19.3 µM (active). For `O=c1cc[nH]cc1`, the Potency was “inactive”. With `CN1CCN(CCCN2c3ccccc3Sc3ccc(Cl)cc32)CC1` the Potency was “inactive”. With `CCOc1nc(F)cc2nc(S(=O)(=O)Nc3c(Cl)cccc3C(=O)OC)nn12` the Potency was “inactive”. For `Cn1ccnc1`, the Potency was “inactive”. `CCCCCCCCCCCCS(=O)(=O)Cl` gave a caspase activation of -0.157% [at 19 µM]. For `CCN(CCC#N)c1ccc(N=Nc2ccc([N+](=O)[O-])cc2)cc1`, the Potency was “inactive”. In the case of `CC(C)C(=O)C(C)C`, the Potency is reported as “inactive”. With `CCN(CC)c1ccc2c(c1)Oc1cc(N(CC)CC)ccc1C21OC(=O)c2ccccc21` the Potency was “inactive”. For `Cc1cc(Br)ccc1NC(=O)CCl`, the Potency was “inactive”. For `N#Cc1nc(Cl)c(Cl)c(Cl)c1Cl`, the Potency was “inactive”. With `[Cl][Eu]([Cl])[Cl]` the Potency was “inactive”. In the case of `N#CCCOCCC#N`, the Potency is reported as “inactive”. With `Oc1cccc2c(O)cccc12` the Potency was “inactive”. With `Nc1ccc(F)c([N+](=O)[O-])c1` the Potency was “inactive”. With `CC(=O)CC(N)=O` the Potency was “inactive”. With `Oc1ccc(C2(c3ccc(O)c(C4CCCCC4)c3)CCCCC2)cc1C1CCCCC1` the Potency was 24.3 µM (active). With `CCSCC` the Potency was “inactive”. For `C=CC(=O)OCCOC1C2CCC1C1CC=CC12` (configuration not stated), the caspase activation was 2.88% [at 19 µM]. With `CC(C=O)c1ccccc1` (configuration not stated) the Potency was “inactive”. For `CCCC(C)C=O` (configuration not stated), the Potency was “inactive”. For `C=CC(=O)O[C@H]1C[C@@H]2CC[C@@]1(C)C2(C)C`, the Potency was “inactive”. With `O=C1OC(=O)c2cc(-c3ccc4c(c3)C(=O)OC4=O)ccc21` the Potency was “inactive”. In the case of `CCCCCCCCCCCCCCCCCCNC(=O)OC1CCN(C(=O)OC[C@H](COC(=O)N(Cc2cccc[n+]2CC)C(=O)c2ccccc2OC)OC)CC1`, the Potency is reported as “inactive”. `C=C[Si](C)(C)Cl` gave a caspase activation of -0.0006% [at 8.39 µM]. For `CCC(C)(C)c1ccc(CC(C)CN2C[C@@H](C)O[C@@H](C)C2)cc1` (some centres not stated), the Potency was “inactive”. For `CN1CCN(c2ccccc2/C=C2\SCCN(c3ccc(Cl)c(Cl)c3)C2=O)CC1`, the Potency was 61.1 µM (active). For `Cc1ccc2nc(-c3ccc(N)cc3)sc2c1S(=O)(=O)O`, the Potency was “inactive”. With `O=[N+]([O-])c1ccc(CO)cc1` the Potency was “inactive”. For `NC(=O)c1ccccc1Cl`, the Potency was “inactive”. With `CC(CC(C)(C)C)CC(C)(C)CC(C)(C)C` (configuration not stated) the Potency was “inactive”. In the case of `O=C(O)C[C@H](O)C[C@H](O)/C=C/c1c(C2CC2)nc2ccccc2c1-c1ccc(F)cc1`, the Potency is reported as 10.3 µM (active). In the case of `C=Cc1ccncc1`, the Potency is reported as “inactive”. For `CCN(CC)c1ccc(N=Nc2ccccc2)cc1`, the Potency was “inactive”.

From PubChem BioAssay (Tox21)
Potency means the concentration at half of the fitted maximal effect.
